# Test results taken from the supplement of paper PMC8047044.
# Where “and” joins values, the source holds several entries; their conditions need not be identical. Identical values can stand only once. Counter-ions that a name gives are not always drawn.
# Columns and labels:
# Neuro-2a [1] = assay: neurite formation score, plate-normalized to DMSO control mean 5.04 (score (0-8 scale)); higher = more or longer neurites; settings: 1 µM
# Procedure: (§1)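 Neuro-2a mouse neuroblastoma cells in PLL-coated 96-well plates were pre-treated for 1 h in DMEM(+) with each kinase inhibitor at 1 µM, then switched to serum-free DMEM(-) with inhibitor to induce neurite outgrowth and fixed about 2-3 h later. Three blinded observers scored neurite formation from 0 (no neurites) to 8 (long neurites on almost all cells).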
# Neuro-2a [2] = assay: as above; settings: 0.1 µM
# Procedure: as §1, with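 “at 0.1” for “at 1”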
SMILES,neurite formation score (Neuro-2a [1]),neurite formation score (Neuro-2a [2])
CC[C@@H]1C(=O)N(C)c2cnc(Nc3ccc(C(=O)NC4CCN(C)CC4)cc3OC)nc2N1C1CCCC1,5.02,4.58
CC(C)(C)c1cc(NC(=O)Nc2ccc(-c3cn4c(n3)sc3cc(OCCN5CCOCC5)ccc34)cc2)no1 [Quizartinib (AC220)],4.57,5.21
CCS(=O)(=O)Nc1ccc2[nH]c(O)c(C(=Nc3ccc(CN4CCCCC4)cc3)c3ccccc3)c2c1 [Hesperadin],1.02,3.92
COc1ccc(-c2ccc3c(N4CCOC[C@@H]4C)nc(N4CCOC[C@@H]4C)nc3n2)cc1CO,4.57,3.21
COc1cc2ncnc(Nc3ccc(O)c(Br)c3)c2cc1OC,4.47,5.09
Cc1cnc(-c2cnc(NCCNc3ccc(C#N)cn3)nc2-c2ccc(Cl)cc2Cl)[nH]1,5.29 and 4.57,4.92 and 4.04
COc1cc2nccc(Oc3ccc(NC(=O)Nc4cc(C)on4)c(Cl)c3)c2cc1OC [Tivozanib (AV-951)],4.24,4.71
CCN(CCCOc1ccc2c(Nc3cc(CC(=O)Nc4cccc(F)c4)[nH]n3)ncnc2c1)CCOP(=O)(O)O,4.91,4.71
Cc1c(Cn2c(C)nc3c(C(=O)O)cc(N4CCOCC4)cc32)cccc1C(F)(F)F,4.88,4.08
C[C@@H](Oc1ccc2[nH]nc(/C=C/c3cnn(CCO)c3)c2c1)c1c(Cl)cncc1Cl,1.02,4.92
FC(F)(F)c1ccc(CNc2ccc(Cc3c[nH]c4ncccc34)cn2)cc1,3.54,5.08
CO[C@H]1C[C@@H]2CC[C@@H](C)[C@@](O)(O2)C(=O)C(=O)N2CCCC[C@H]2C(=O)O[C@H]([C@H](C)C[C@@H]2CC[C@@H](O)[C@H](OC)C2)CC(=O)[C@H](C)/C=C(\C)[C@@H](O)[C@@H](OC)C(=O)[C@H](C)C[C@H](C)/C=C/C=C/C=C/1C [Rapamycin (Sirolimus)],4.57,5.54
CNC(=O)c1cc(Oc2ccc(NC(=O)Nc3ccc(Cl)c(C(F)(F)F)c3)cc2)ccn1 [Sorafenib Tosylate],4.57,3.54
COc1cc2ncnc(Nc3cccc(Cl)c3)c2cc1OC,3.57,5.54
Cc1cn(-c2cc(NC(=O)c3ccc(C)c(Nc4nccc(-c5cccnc5)n4)c3)cc(C(F)(F)F)c2)cn1 [Nilotinib(AMN-107)],4.57,5.21
COc1cc(C(=O)N2CCC(N3CCN(C)CC3)CC2)ccc1Nc1ncc2c(n1)N(C)c1ccccc1C(=O)N2C,4.36,4.92
N#C/C(=C(/N)Sc1ccc(N)cc1)c1ccccc1C(F)(F)F,3.91,4.71
COc1ccc(-c2ccc3ncc4c(c3c2)n(-c2ccc(N3CCNCC3)c(C(F)(F)F)c2)c(=O)n4C)cn1,4.29,4.92
CCN1CCN(Cc2ccc(Nc3ncc(F)c(-c4cc(F)c5nc(C)n(C(C)C)c5c4)n3)nc2)CC1,4.57,3.04
O=c1oc2c(O)c(O)cc3c(=O)oc4c(O)c(O)cc1c4c23 [Ellagic acid],4.47,4.42

SMILES,neurite formation score (Neuro-2a [1]),neurite formation score (Neuro-2a [2])
CCn1nnc2c(N3CCOCC3)nc(-c3ccc(NC(=O)Nc4ccc(C(=O)N5CCN(C)CC5)cc4)cc3)nc21,3.14,4.76
COc1ccccc1-c1cc(Nc2cccc(CS(N)(=O)=O)c2)ncn1,4.54,4.42
CC(C)(C)c1cnc(CSc2cnc(NC(=O)C3CCNCC3)s2)o1,4.57,4.38
Nc1ccc(-c2ccc3ncc4ccc(=O)n(-c5cccc(C(F)(F)F)c5)c4c3c2)cn1 [Torin 2],3.21,3.42
CNc1nc(-c2ccc3c(N)n[nH]c3c2)cc(N2C[C@@H](C(=O)NC3CCCCC3)CC[C@H]2C)n1,4.88,1.42
C[C@@H](Oc1cc(-c2cnn(C3CCNCC3)c2)cnc1N)c1c(Cl)ccc(F)c1Cl [(R)-Crizotinib],4.91,4.71
Cn1cnc(=N)c2[nH]cnc21 [3-Methyladenine],4.24,4.88
COc1cc2ncnc(Nc3cccc(Cl)c3F)c2cc1OC(=O)N1CCN(C)C[C@H]1C,4.54,4.75
Cn1c(Nc2ccc(C(F)(F)F)cc2)nc2cc(Oc3ccnc(-c4ncc(C(F)(F)F)[nH]4)c3)ccc21,4.24,4.88
Cc1nc(NC(=O)N2CCC[C@H]2C(N)=O)sc1-c1csc(C(C)(C)C)n1,4.57,5.21
CNC(=O)c1ccccc1Nc1nc(Nc2ccc(N3CCOCC3)cc2OC)ncc1Cl,4.29,4.58
O=S(=O)(c1cccc2c(O)nccc12)N1CCCNCC1 [Hydroxyfasudil hydrochloride],3.8,2.09
COc1ccc(S(=O)(=O)N(C(C)=O)c2ccccc2/C=C/c2cc[n+]([O-])cc2)cc1,0.569,3.54
CN1CCC(CNc2ccc3ncc(-c4cccc(OC(F)(F)F)c4)n3n2)CC1 [SGI-1776 free base],5.69,5.25
Cc1cn(-c2cc(NC(=O)c3ccc(C)c(Nc4nccc(-c5cccnc5)n4)c3)cc(C(F)(F)F)c2)cn1 [Nilotinib monohydrochloride monohydrate],4.47,3.09
CC(C)NC[C@@H](C(=O)N1CCN(c2ncnc3c2[C@H](C)C[C@H]3O)CC1)c1ccc(Cl)cc1,4.24,5.04
CC(C)Nc1cc(-c2c[nH]c(C(=O)N[C@H](CO)c3cccc(Cl)c3)c2)c(Cl)cn1,3.47,4.76
CCC(=O)Nc1cccc(Oc2nc(Nc3ccc(N4CCN(C)CC4)cc3OC)ncc2Cl)c1,5.63,4.25
CN1CCC(Nc2nc(Nc3ccc(Oc4ccccc4)cc3)c3c(=O)[nH]cc(Br)c3n2)CC1,3.29,4.25
CCn1c(-c2nonc2N)nc2c(C#CC(C)(C)O)ncc(OC[C@H]3CCCNC3)c21,4.02,3.25
